Results published in PubChem BioAssay (NCI).
About 83,000 compounds went through this panel and 20% of them were active in at least one assay; those are over-represented in the sample as a whole.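 Activity criterion: percent growth below 10, measured after cells in 96-well plates were exposed to a single compound concentration for 48 hours.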 Values without a mark were called inactive. Activity calls are given as the source filed them.

Each compound was assayed on NCI/ADR-RES ovarian (assay: NCI-60 one-dose screen, 48 h (100 = growth as untreated, 0 = no growth, -100 = all killed)). Conditions: 10 µM unless noted.
Experimental: Growth inhibition of the NCI/ADR-RES human […] tumor cell line is measured as a screen for anti-cancer activity. Cells are grown in 96 well plates and exposed to the test compound for 48 hours. Compounds are tested at a single concentration, which is 10^-5 M for most compounds. The reported endpoint is percent growth (GI% or GIPRCNT), where numbers from 0 - 100% represent growth inhibition, and numbers from -100% - 0 represent cell death. For example, a value of 40 represents 60% growth inhibition. A value of 0 means no net growth occurred over the course of the experiment. A value of -40 indicates 40% of cells at the beginning of the experiment died by the end of the experiment. A value of -100 means all cells are dead at the end of the experiment.
NCI-60 Human Tumor Cell Lines Screen was performed using the standard one-dose NCI protocol, which is described in more detail at https://dtp.cancer.gov/discovery_development/nci-60/default.htm.
Compounds with GIPRCNT values below 10 were considered active. Activity score was based on GIPRCNT using the following formula: […]
Score is 0 for GIPRCNT values of 100 or above, 50 for GIPRCNT values of 0, and 100 for GIPRCNT values of -100.

Compound	growth
O=C1N=C(c2c(-c3[nH]c(=O)c4ccc(Br)cc4c3O)c(O)c3ccccc3c2O)C(=O)c2cc(Br)ccc21	-28.9% (active)
O=C(CNc1ccc(Cl)cc1)Nc1ccc(-c2nc3ccccc3s2)cc1	64.5%
COc1cc(Cn2c(SCCC(=O)Nc3ccc(F)cc3)nc3ccccc3c2=O)cc(OC)c1OC	83.5%
CC(C)(C)c1cc(-c2nc3ccc(N4CCN(CCO)CC4)cc3[nH]2)cc(C(C)(C)C)c1O	93.2%
COc1ccc(-c2nc3sccn3c2-c2ccnc(NCCNS(=O)(=O)c3ccc(C(F)(F)F)cc3)n2)cc1	9.11% (active)
O=C(NCCc1c[nH]c2ccccc12)C1Cc2ccccc2CN1C(=O)c1ccco1 (stereo not given)	128%
C#CCC1(c2ccc(F)c(F)c2)NS(=O)(=O)c2ccccc21 (stereo not given)	103%
O=C(CCCn1c(=O)c2sc3ccccc3c2n2nnc(-c3ccccc3)c12)NCCc1cnc[nH]1	36.1%
Cc1nc(Nc2cccnc2)sc1C(=O)/C=C/c1ccc(Cl)cc1	35.4%
C=C1C(=O)O[C@H]2[C@H]1CC/C(COC(=O)NCc1cc(OC)cc(OC)c1)=C\CC[C@@]1(C)O[C@@H]21	63.4%
COc1cc(Br)c(OC)cc1Br	95.3%
O=C(/C=C/CN1CCOCC1)Nc1cc2c(Nc3ccc(F)c(Cl)c3F)ncnc2cc1OCCOC(F)F	36.2%
Oc1ccc(Cl)cc1-c1cc(-c2ccc(Cl)cc2)n[nH]1	65.1%
O=S(=O)(NCCNc1cc(-c2cn(-c3ccccc3)nc2-c2ccccc2)ccn1)c1ccc(F)cc1	81.3%
O=S(=O)(NCCCNc1nccc(-c2c(-c3ccc(F)c(O)c3)nc3sccn23)n1)c1ccc(Cl)cc1	103%
COc1cc(C2C3=C(COC3=O)Nc3c2ccc2c3CCCC2)cc2c1OCO2 (stereo not given)	3.82% (active)
COc1cc(OC)c(C(=O)/C=C/c2ccc(C(F)(F)F)cc2)c(OC)c1	46.9%
COc1cc(Cn2c(SCC(=O)Nc3cc(OC)c(OC)c(OC)c3)nc3ccccc3c2=O)cc(OC)c1OC	99.5%
CCC(=O)Nc1ccccc1C#C/C=C\C#Cc1ccccc1SC	49.9%
Cc1ccc(C(=O)c2sc3nc4c(cc3c2N)CCCC4)c(C)c1	13.9%

Compound	growth
C/C(=N\NC(=O)CC#N)c1cc2cc(Cl)ccc2o1	110%
CCCCCCCCCCCCNC(=S)N/N=C/c1ccc(Cl)c(Cl)c1	113%
CC(C)C(C(=O)CCN(C)C)c1ccc(Cl)cc1 (stereo not given)	106%
COc1cc(CCn2nnc3c(Nc4ccc(N5CCOCC5)cc4)ncnc32)cc(OC)c1	86.3%
Clc1ccc([I+]c2ccc(Cl)cc2Cl)c(Cl)c1	79.4%
Cc1cc(NC(=O)COC(=O)c2sc3cc(F)ccc3c2Cl)no1	107%
CCN(C(=O)c1cc2ncccc2[nH]1)[C@H]1CCC[C@@H](NCc2cccc(F)c2)C1	89.1%
Nc1c(C(=O)Nc2c(Cl)cccc2Cl)sc2nc3c(cc12)CCCCC3	53.5%
CC(C)(C)OC(=O)N[C@@H](Cc1ccccc1)C(=O)N(Cc1ccccc1)C1(C(=O)NCc2ccccc2)CCN(Cc2ccccc2)CC1	12.1%
CN(C)c1ccc(C2CC(c3ccccc3)=NN2/C=C2\SC(=O)NC2=O)cc1 (stereo not given)	95.2%
CC[C@H](C)[C@H]1NC(=O)[C@@H](N[C@](C)(O)[C@@H](N)CC(C)C)[C@@H](C)OC(=O)[C@H](Cc2ccc(OC)cc2)N(C)C(=O)[C@@H]2CCCN2C(=O)[C@H](CC(C)C)NC(=O)[C@@H](C)C(=O)[C@H](C(C)C)OC(=O)C[C@@H]1O	37.4%
COc1cccc2nc(Nc3ccc(NC(=O)c4ccc5ncccc5c4)cc3)ccc12	86%
COc1cccc(NC(=O)Cn2cc3c(=O)oc4ccccc4c3n2)c1	100%
CCN(Cc1ccc(CN(CC)C(=O)C(Br)Br)cc1)C(=O)C(Br)Br	39.7%
COc1ccc(S(=O)(=O)Nc2cc(/C=C\c3cc(OC)c(OC)c(OC)c3)cc(OC)c2OC)cc1OC	12.6%
COC(=O)c1cc(-c2cccs2)c(C#N)c(N)c1C#N	106%
COc1ccc(C2CC(=O)Nc3c2c(C)nn3-c2nc3ccccc3[nH]2)cc1OC (stereo not given)	77.7%
CC(=O)N1Cc2ccccc2C(C)Cc2cc(Cl)ccc21 (stereo not given)	117%
CCC(c1ccc(OC)cc1)C(CC)c1ccc(OCC[N+](C)(C)C)cc1 (stereo not given)	100%
O=C(COc1ccccc1)N1N=C(c2ccc(Cl)cc2)CC1c1c[nH]c2ccccc12 (stereo not given)	83%
